From PubChem BioAssay AID1479148 (National Center for Advancing Translational Sciences (NCATS), 2020)
Records with an inconclusive call do not appear. Activity calls are given as the source filed them. Calls come from the whole dose curve.

Assay: Confirmatory qHTS for inhibitors of SARS-S pseudo-typed particle cell entry
Settings: SARS-S pseudotyped particle cell entry, reporter luminescence; series mostly up to 57.1 µM

Row | SMILES | Potency
1 | C=C(C)[C@H]1Cc2c(ccc3c2O[C@@H]2COc4cc(OC)c(OC)cc4[C@@H]2C3=O)O1 | 34.1 nM (active)
2 | CCN(CC)CCNC(=O)c1c(C)[nH]c(/C=C2\C(=O)Nc3ccc(F)cc32)c1C | 6070 nM (active)
3 | COc1cccc2c1C(=O)c1c(O)c3c(c(O)c1C2=O)C[C@@](O)(C(=O)CO)C[C@@H]3O[C@H]1C[C@H](N)[C@H](OC2CCCCO2)[C@H](C)O1 (stereo partly drawn) | 7640 nM (active)
4 | CC(C)OC(=O)[C@H](C)N[P@](=O)(CO[C@H](C)Cn1cnc2c(N)ncnc21)Oc1ccccc1 | 171 nM (active)
5 | Nc1nc(Cl)nc2c1ncn2C1CC(O)C(CO)O1 (stereo not drawn) | 12100 nM (active)
6 | Nc1ccn([C@@H]2O[C@H](CO)[C@@H](O)C2(F)F)c(=O)n1 | 192 nM (active)
7 | CC(=O)[C@]1(O)Cc2c(O)c3c(c(O)c2[C@@H](O[C@H]2C[C@H](N)[C@H](O)[C@H](C)O2)C1)C(=O)c1ccccc1C3=O | 6070 nM (active)
8 | COC(=O)C[C@](O)(CCCC(C)(C)O)C(=O)O[C@@H]1C(OC)=C[C@]23CCCN2CCc2cc4c(cc2[C@H]13)OCO4 | 1520 nM (active)
9 | c1ccc2c(c1)Sc1ccccc1N2CC1CN2CCC1CC2 (stereo not drawn) | 27100 nM (active)
10 | CC(C)OC(=O)OCOP(=O)(CO[C@H](C)Cn1cnc2c(N)ncnc21)OCOC(=O)OC(C)C | 42.9 nM (active)
11 | N#CC(c1ccc(Cl)cc1)c1c(Cl)cc(-n2ncc(=O)[nH]c2=O)cc1Cl (stereo not drawn) | 19200 nM (active)
12 | CCCCCCCCCCCCCC[n+]1ccc(C)cc1 | 3830 nM (active)
13 | CC(C)(C)C(=O)OCOP(=O)(COCCn1cnc2c(N)ncnc21)OCOC(=O)C(C)(C)C | 38.3 nM (active)
14 | Cc1oncc1C(=O)Nc1ccc(C(F)(F)F)cc1 | inactive
15 | COc1cccc2c1C(=O)c1c(O)c3c(c(O)c1C2=O)C[C@@](O)(C(C)=O)C[C@@H]3O[C@H]1C[C@H](N)[C@H](O)[C@H](C)O1 | 2150 nM (active)
16 | CC[C@@]1(O)C(=O)OCc2c1cc1n(c2=O)Cc2cc3c(CN(C)C)c(O)ccc3nc2-1 | 764 nM (active)
17 | CCN(CC)Cc1cc(Nc2ccnc3cc(Cl)ccc23)ccc1O | 8570 nM (active)

Row | SMILES | Potency
18 | CC(C)C[C@H](NC(=O)[C@H](CCc1ccccc1)NC(=O)CN1CCOCC1)C(=O)N[C@@H](Cc1ccccc1)C(=O)N[C@@H](CC(C)C)C(=O)[C@@]1(C)CO1 | 681 nM (active)
19 | C[n+]1c2cc(N)ccc2cc2ccc(N)cc21 (tested in a mixture with another compound) | 6810 nM (active)
20 | CN[C@H]1CC[C@@H](c2ccc(Cl)c(Cl)c2)c2ccccc21 | 19200 nM (active)
21 | COc1ccc2cc1Oc1ccc(cc1)C[C@H]1c3c(cc4c(c3Oc3cc5c(cc3OC)CCN(C)[C@@H]5C2)OCO4)CCN1C | 2150 nM (active)
22 | CN(C)[C@@H](CCOc1cccc2ccccc12)c1ccccc1 | 6810 nM (active)
23 | Oc1c(Cl)cc(Cl)c(Cl)c1Cc1c(O)c(Cl)cc(Cl)c1Cl | 1210 nM (active)
24 | COc1cc2c(cc1Cc1cccc(Cl)c1F)c(=O)c(C(=O)O)cn2[C@H](CO)C(C)C | 60.7 nM (active)
25 | COc1cccc2c1C(=O)c1c(O)c3c(c(O)c1C2=O)C[C@@](O)(C(=O)CO)CC3OC1CC(N2CCOC(OC)C2)C(O)C(C)O1 (stereo partly drawn) | 96.1 nM (active)
26 | Cc1nnc(C(=O)NC(C)(C)c2nc(C(=O)NCc3ccc(F)cc3)c(O)c(=O)n2C)o1 | 10.8 nM (active)
27 | CC[C@@]1(O)C(=O)OCc2c1cc1n(c2=O)Cc2cc3c([N+](=O)[O-])cccc3nc2-1 | 124 nM (active)
28 | COc1cc(NS(C)(=O)=O)ccc1Nc1c2ccccc2nc2ccccc12 | 961 nM (active)
29 | CCC(C)(C)C(=O)O[C@H]1C[C@@H](C)C=C2C=C[C@H](C)[C@H](CC[C@@H]3C[C@@H](O)CC(=O)O3)[C@H]21 | 607 nM (active)
30 | C[C@]12CC[C@H](O)C[C@H]1CCC1C2CC[C@]2(C)[C@@H](c3ccc(=O)oc3)C[C@H]3O[C@]132 (stereo partly drawn) | 5410 nM (active)
31 | CNC(=O)c1cc(Oc2ccc(NC(=O)Nc3ccc(Cl)c(C(F)(F)F)c3)c(F)c2)ccn1 | 8570 nM (active)
32 | CN1CCC(=C2c3ccccc3CCc3sccc32)CC1 | 27100 nM (active)
33 | NCCNc1ccc(NCCN)c2c1C(=O)c1ccncc1C2=O | 857 nM (active)
